These results are taken from ChEMBL document CHEMBL3988442, “University of Dundee, Small-Polar-MMV Screening Library” (2021).

Values joined by “and” are separate entries in the source; they are usually repeats but may differ in a detail not shown here. Identical values can stand only once. For part of these data: Results with a measured potency or affinity are listed apart.

Holding throughout (set-up): scale not given: direction of the effect not stated beside the values
Assay [1] concerns the target Protein translocase subunit SecA (Escherichia coli (strain K12)) (UniProt P10408). The assay can be described thus: Assay to Identify E. coli SecA ATPase Inhibitors. The class given is functional. The note with it: 30 µM.
Assay [2] concerns the target T1, Ubiquitin-activating enzyme e1, putative (Leishmania donovani (strain BPK282A1)) (UniProt E9BSI1).
T1 sequence (whole entry): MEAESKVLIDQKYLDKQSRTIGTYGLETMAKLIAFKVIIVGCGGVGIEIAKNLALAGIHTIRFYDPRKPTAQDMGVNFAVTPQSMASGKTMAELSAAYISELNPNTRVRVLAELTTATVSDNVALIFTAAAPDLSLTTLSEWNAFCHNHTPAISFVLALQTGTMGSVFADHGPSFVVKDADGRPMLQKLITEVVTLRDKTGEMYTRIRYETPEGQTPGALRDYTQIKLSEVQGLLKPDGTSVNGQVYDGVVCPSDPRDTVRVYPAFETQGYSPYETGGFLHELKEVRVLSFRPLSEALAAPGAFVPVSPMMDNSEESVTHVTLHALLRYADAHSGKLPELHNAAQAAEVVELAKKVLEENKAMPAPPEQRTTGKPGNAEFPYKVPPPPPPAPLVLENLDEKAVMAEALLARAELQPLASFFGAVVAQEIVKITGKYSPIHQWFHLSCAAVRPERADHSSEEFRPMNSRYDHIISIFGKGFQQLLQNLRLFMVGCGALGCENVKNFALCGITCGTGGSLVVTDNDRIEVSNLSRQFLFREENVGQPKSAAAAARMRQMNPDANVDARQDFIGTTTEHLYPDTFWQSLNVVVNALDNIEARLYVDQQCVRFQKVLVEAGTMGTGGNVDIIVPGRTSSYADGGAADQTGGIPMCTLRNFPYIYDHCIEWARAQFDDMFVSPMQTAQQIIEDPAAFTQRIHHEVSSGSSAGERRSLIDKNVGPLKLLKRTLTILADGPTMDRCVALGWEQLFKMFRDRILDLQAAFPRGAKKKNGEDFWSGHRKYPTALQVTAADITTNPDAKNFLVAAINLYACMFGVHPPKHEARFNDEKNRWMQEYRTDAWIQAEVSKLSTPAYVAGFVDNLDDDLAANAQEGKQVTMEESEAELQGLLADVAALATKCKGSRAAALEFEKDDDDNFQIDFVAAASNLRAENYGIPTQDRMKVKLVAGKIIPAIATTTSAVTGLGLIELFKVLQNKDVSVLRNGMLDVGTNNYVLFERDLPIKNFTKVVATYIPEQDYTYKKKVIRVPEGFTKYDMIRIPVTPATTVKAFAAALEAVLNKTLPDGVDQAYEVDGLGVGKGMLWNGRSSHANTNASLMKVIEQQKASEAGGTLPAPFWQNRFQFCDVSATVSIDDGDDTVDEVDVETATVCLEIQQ
The assay can be described thus: Leishmania donovani Ubiquitin Activating Enzyme (LdE1). Format: functional. The note with it: 30 µM.

Assay [3] addresses AMP-activated protein kinase, AMPK (Homo sapiens) (UniProt P54646+O43741+P54619+Q9UGJ0+Q9Y478+Q13131+Q9UGI9). Description: AMP-dependent Kinase enzyme assay. An in vitro enzyme assay that detects ADP turnover that is directly proportional to AMPK activity. This uses naive AMPK that is activated during the assay with MK-8722. Format: functional. The note with it: 30 µM.
Assay [4] addresses Sialic acid-binding Ig-like lectin 9 (Homo sapiens) (UniProt Q9Y336). Description: Hs-Siglec9 ALPHAscreen SOP 20170721. The note with it: 10 µM. Background: In Alpha technology, singlet oxygen from a donor bead excites a nearby acceptor bead.
The subject of assay [5] is Trypanosoma cruzi. The assay can be described thus: Trypanosoma cruzi phosphomannomutase and mannose-1-phosphate guanylyltransferase assay. The class given is functional. The note with it: 10 µM.
Assay [6] concerns the target T2, Arginase-2, mitochondrial (Homo sapiens) (UniProt P78540).
T2 sequence (whole entry): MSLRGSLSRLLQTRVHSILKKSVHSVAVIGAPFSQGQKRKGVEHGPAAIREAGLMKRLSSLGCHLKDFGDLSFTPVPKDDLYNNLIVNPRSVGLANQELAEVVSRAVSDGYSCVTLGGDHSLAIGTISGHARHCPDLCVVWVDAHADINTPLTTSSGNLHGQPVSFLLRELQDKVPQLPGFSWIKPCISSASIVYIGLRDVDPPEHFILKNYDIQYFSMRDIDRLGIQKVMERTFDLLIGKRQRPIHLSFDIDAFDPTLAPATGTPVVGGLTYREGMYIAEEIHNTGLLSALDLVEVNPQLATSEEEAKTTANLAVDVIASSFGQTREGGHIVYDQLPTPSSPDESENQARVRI
Description: in vitro enzyme assay to detect the production of urea directly proportional to the activity of Arginase II. Note: in the data most compounds retested in dose-response had high values. Format: functional.

In assay [7] the target is T3, Proteasome subunit beta (Trypanosoma cruzi) (UniProt O96673).
T3 sequence (whole entry): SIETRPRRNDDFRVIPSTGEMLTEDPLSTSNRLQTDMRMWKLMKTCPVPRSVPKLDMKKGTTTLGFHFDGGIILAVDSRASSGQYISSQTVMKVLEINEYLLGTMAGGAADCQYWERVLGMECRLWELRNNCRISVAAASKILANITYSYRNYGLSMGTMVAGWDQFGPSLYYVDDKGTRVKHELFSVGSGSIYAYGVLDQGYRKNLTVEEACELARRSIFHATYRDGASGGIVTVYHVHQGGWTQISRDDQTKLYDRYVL
The assay can be described thus: Trypanosoma cruzi proteasome chymotrypsin-like activity (TcProtChymo) assay. Note: in the data most compounds retested in dose-response had high values. To be noted: 9.37 µM. Format: functional.

The species entered for assay [8] is Homo sapiens. The assay can be described thus: To identify inhibition of the IFN signalling (Jak-Stat) pathway via expression of an eGFP reporter gene under the control of an IFN-stimulated response element (ISRE) containing MxA promoter. Format: functional. The note with it: 30 µM. (In a reporter assay the amount or activity of a reporter protein is the signal.)

In assay [9] the target is T4, Tyrosyl-tRNA synthetase, putative (Trypanosoma cruzi (strain CL Brener)) (UniProt Q4DSP6).
T4 sequence (whole entry): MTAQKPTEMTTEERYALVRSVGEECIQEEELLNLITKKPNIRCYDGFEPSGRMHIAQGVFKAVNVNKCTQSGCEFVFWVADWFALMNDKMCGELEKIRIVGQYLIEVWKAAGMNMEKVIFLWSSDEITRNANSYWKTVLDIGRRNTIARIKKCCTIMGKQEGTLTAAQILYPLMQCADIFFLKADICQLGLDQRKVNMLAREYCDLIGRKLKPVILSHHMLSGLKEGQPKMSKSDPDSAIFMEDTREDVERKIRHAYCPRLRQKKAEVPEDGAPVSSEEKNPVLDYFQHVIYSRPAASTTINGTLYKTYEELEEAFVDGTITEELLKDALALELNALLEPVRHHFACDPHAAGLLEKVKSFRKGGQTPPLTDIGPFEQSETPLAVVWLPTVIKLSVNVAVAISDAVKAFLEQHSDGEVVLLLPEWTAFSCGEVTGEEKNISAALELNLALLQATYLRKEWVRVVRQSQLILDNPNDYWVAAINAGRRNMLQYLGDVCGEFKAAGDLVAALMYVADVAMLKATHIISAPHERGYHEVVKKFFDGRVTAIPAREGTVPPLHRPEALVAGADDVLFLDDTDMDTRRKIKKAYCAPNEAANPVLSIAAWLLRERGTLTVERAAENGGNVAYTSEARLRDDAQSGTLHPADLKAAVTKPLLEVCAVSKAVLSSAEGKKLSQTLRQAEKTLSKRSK
The assay can be described thus: Trypanosoma cruzi tyrosyl tRNA synthetase (TcYRS) _High Tyrosine SOP. Note: in the data most compounds retested in dose-response had high values. Format: functional. The note with it: 30 µM.

In assay [10] the target is T4, Tyrosyl-tRNA synthetase, putative (Trypanosoma cruzi (strain CL Brener)). The assay can be described thus: Trypanosoma cruzi tyrosyl tRNA synthetase (TcYRS) SOP. Format: functional. The note with it: 30 µM.
Assay [11] has as its target Chromo domain-containing protein 1 (Saccharomyces cerevisiae (strain ATCC 204508 / S288c) (Baker's yeast)) (UniProt P32657). Description: ScCHD-1 Enzyme Inhibition Assay. Note: in the data most compounds retested in dose-response had high values. Format: functional. The note with it: 30 µM.
The test system of assay [12] is N/A. The assay can be described thus: Trypanosoma cruzi proteasome luciferase counter-screen. The note with it: 9.37 µM. Format: functional. (In general: The purpose of a counterscreen is to sort out artefacts and off-target activity.)

Chain of Protein translocase subunit SecA (Escherichia coli (strain K12)) (P10408 whole entry): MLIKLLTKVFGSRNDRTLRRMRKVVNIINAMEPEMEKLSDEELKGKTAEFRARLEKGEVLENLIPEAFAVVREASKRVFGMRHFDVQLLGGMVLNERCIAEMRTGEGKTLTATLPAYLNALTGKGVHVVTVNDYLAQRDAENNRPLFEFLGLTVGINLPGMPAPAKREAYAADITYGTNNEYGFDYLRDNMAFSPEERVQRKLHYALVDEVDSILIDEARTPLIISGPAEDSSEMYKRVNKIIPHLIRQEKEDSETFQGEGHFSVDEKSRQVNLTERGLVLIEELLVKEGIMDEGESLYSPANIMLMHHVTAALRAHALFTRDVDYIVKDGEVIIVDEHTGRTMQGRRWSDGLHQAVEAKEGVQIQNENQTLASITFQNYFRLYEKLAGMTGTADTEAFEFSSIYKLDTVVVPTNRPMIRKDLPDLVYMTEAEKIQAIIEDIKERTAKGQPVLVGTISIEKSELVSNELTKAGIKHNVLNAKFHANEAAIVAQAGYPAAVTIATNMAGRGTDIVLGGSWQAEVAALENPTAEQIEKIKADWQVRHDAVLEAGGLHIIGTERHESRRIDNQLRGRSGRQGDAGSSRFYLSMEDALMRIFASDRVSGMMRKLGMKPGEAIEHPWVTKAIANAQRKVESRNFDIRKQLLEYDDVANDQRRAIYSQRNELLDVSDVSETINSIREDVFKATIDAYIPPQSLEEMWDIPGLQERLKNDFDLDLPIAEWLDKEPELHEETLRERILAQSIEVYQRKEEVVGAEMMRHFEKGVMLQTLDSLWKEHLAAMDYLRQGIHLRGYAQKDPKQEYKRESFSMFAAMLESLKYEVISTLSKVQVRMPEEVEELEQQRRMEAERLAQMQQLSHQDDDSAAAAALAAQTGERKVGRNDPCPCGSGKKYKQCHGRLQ
Chain of Sialic acid-binding Ig-like lectin 9 (Homo sapiens) (Q9Y336 whole entry): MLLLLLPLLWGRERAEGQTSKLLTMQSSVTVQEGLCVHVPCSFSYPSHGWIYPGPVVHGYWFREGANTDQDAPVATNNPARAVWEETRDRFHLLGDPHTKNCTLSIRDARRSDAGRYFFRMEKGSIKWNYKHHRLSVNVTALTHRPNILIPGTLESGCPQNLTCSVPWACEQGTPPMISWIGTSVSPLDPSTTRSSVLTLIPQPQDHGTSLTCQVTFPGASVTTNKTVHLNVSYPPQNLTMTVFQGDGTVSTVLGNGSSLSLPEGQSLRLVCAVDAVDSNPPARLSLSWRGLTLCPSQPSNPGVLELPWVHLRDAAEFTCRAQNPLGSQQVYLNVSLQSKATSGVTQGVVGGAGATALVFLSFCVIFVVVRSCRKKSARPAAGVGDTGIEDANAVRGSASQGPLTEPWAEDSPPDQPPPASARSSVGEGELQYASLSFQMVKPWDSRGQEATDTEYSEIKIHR
Chain of Chromo domain-containing protein 1 (Saccharomyces cerevisiae (strain ATCC 204508 / S288c) (Baker's yeast)) (P32657 whole entry, the tested form may be a part): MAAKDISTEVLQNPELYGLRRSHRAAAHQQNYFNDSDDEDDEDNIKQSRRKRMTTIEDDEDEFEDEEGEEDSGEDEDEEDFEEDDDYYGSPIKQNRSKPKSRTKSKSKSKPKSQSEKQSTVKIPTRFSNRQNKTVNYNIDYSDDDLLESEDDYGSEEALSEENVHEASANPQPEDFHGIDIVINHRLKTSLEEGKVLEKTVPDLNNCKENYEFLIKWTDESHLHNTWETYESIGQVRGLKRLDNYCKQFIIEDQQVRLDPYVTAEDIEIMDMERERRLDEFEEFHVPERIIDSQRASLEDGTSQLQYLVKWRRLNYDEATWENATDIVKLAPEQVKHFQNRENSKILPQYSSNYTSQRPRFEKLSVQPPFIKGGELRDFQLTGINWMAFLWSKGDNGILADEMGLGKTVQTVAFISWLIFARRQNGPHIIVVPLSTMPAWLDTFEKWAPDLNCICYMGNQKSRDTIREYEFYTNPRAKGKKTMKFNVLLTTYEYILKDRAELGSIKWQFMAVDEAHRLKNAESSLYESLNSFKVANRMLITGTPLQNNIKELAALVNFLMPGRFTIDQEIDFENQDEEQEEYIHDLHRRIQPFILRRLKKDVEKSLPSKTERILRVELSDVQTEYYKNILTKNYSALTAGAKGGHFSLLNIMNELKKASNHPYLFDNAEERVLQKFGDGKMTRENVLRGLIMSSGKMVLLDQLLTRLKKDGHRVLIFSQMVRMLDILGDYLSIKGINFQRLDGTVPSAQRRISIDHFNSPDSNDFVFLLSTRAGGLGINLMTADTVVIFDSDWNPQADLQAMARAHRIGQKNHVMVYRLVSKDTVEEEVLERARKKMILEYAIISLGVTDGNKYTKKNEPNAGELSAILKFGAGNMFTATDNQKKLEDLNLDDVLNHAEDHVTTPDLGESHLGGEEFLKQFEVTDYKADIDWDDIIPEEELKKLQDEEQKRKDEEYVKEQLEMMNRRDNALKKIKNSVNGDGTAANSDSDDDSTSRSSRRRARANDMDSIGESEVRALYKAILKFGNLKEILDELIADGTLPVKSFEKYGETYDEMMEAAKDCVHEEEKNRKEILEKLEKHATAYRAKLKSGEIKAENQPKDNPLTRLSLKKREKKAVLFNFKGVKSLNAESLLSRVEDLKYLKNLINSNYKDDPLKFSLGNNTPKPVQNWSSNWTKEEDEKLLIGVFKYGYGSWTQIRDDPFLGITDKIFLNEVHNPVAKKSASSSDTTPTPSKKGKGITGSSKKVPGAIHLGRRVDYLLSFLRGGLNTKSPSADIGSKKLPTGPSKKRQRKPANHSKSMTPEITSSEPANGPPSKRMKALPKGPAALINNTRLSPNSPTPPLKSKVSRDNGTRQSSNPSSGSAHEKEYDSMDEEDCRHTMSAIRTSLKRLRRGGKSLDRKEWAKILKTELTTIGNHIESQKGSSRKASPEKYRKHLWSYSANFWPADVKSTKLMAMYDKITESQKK

On to `Cn1cc(CN(Cc2ccccc2)CC(O)c2cccs2)cn1` (stereo unspecified), for which the Percent Effect in [1] is -2.22%; in assay [2], 2.7%; in [3], -1.93%; in [4] it was 9.64%; in assay [5], 7.14%; in assay [6] (30 µM) it was 7.03%. Moreover, the Percent Effect was -1.74% in [6] (33.3 µM); 7.81% in assay [7]; 1.28% in [8]; -1.07% in [9]; -13.6% in assay [10]; -8.54% in assay [11].

On to `CC1CCN(S(=O)(=O)c2cccn(CC(=O)N3CCOCC3)c2=O)CC1`, for which the Percent Effect in assay [1] is -2.79%; in [2], 9.33%; in assay [3] it was 5.14%; in assay [4], 0.129%; in [5] it was -4.91%; in assay [6] (30 µM), 3.78%. The Percent Effect in assay [6] (33.3 µM) was -3.7%; in assay [7], 7.02%; in assay [8], 0.032%; in assay [9], 1.06%; in [10] it was 2.56%; in assay [11], -7.85%.

`CN1CCCC1c1ccc(C(=O)N2CCc3ccccc3C2)s1` (stereo unspecified): the Percent Effect in assay [1] was -3.53%; in assay [2] it was -16.2%; in assay [3], 2.64%; in assay [4] it was -7.08%; in assay [5] it was -3.81%; in assay [6] (33.3 µM) it was -2.73%. Also, the Percent Effect was 74.8% and 75.3% and 64.5% in [7]; 44.8% and 43.9% in [12]; 16.1% in assay [8]; 3.23% in assay [9]; -3.7% in assay [10]; 7.75% in [11].

As to `CC(O)CNCc1ccc(OCc2ccc3c(c2)OCCO3)cc1` (stereo unspecified), the Percent Effect is 0.112% in assay [1]; 10.5% in [2]; 0.644% in assay [3]; -9.17% in [4]; -3.6% in assay [5]; -2.37% in [6] (33.3 µM). In addition, the Percent Effect is 61.5% and 58.6% and 62.4% in assay [7]; 31.4% and 28.6% in [12]; -4.62% in assay [8]; 1.06% in assay [9]; 5.2% in assay [10]; -3.79% in assay [11].

Turning to `Cc1noc([C@H]2C[C@H]3OCC[C@H]3N(Cc3ccc4c(c3)OCO4)C2)n1`, the Percent Effect in [1] was -1.12%; in [2], 13.5%; in assay [3], 5.01%; in assay [4] it was -6.24%; in assay [5], -0.88%; in [6] (33.3 µM), 6.05%. Besides, the Percent Effect in [7] was 11.4% and 30.6% and 12.5%; in assay [12], 7.96% and 8.15%; in assay [8] it was -2.22%; in assay [9] it was 5.41%; in assay [10], 17.9%; in assay [11], -3.92%.

In the case of `O=C(O)c1ccc(F)c(S(=O)(=O)Nc2ccc(-n3cccn3)c(Cl)c2)c1`, the Percent Effect in [1] is -5.92%; in assay [2], -2.67%; in assay [3] it was -7.61%; in assay [4], -0.566%; in [5], -2.63%; in assay [6] (33.3 µM), 0%. Further, the Percent Effect was 16.3% and 16.5% and 41.1% in assay [7]; 15.6% and 20.6% in [12]; -13.3% in assay [8]; -1.64% in [9]; 1.24% in [10]; -4.16% in assay [11].

In the case of `Cc1ccc(C(=O)Nc2cn[nH]c2)cc1C`, the Percent Effect worked out at 0.399% in [1]; 18.4% in assay [2]; 16.7% in assay [3]; 3.99% in [4]; 0.188% in assay [5]; 1.15% in [6] (33.3 µM). For the same molecule, the Percent Effect was 53% and 40.4% and 50.9% in assay [7]; 27.1% and 25% in assay [12]; 5.81% in assay [8]; 11.3% in assay [9]; 24.4% in assay [10]; -9.31% in assay [11].

As to `c1ccc2sc(N3CCOC(Cn4cccn4)C3)nc2c1` (stereo unspecified), the Percent Effect in [1] is -6.09%; in [2], 13.5%; in [3], -6.61%; in [4] it was 25.1%; in assay [5] it was 4.25%; in assay [6] (33.3 µM), -6.41%. In addition, the Percent Effect in assay [7] was 38.1% and 31.4% and 25.9%; in [12] it was 10.8% and 13.7%; in [8], 17.4%; in assay [9], 8.37%; in assay [10] it was 25.9%; in [11] it was -17.7%.
